# Source: PubChem BioAssay
# The source made the active and inactive calls. Unless noted, no rule for the calls is given here.
# Tests used:
# [1] = test system: Wnt5a (protein binding on small-molecule microarray); assay: Wnt5a binders on small-molecule microarray, primary screen, biophysical, 635/667 nm fluorescence (AID 1142); settings: 635 nm fluorescence, higher = more signal;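 also: fluorescence read at 667 nm with signal to noise per printed feature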
# [2] = cell viability in Huh7 cells, primary screen, cytotoxicity control for HCV replication inhibitor project, CellTiter-Glo luminescence, basal, 48 h (AID 1143); settings: Huh7 HCV replicon, higher = more signal, called active from +8 up or from −8 down;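 also: Huh7 hepatoma cells carrying a hepatitis C replication reporter with no stimulus; test concentration not given here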
# [3] = P. aeruginosa biofilm formation inhibitors, primary screen, PAO1 strain, BacTiter-Glo luminescence, LB-PBS (AID 1144); settings: 12 h, higher = more signal
# [4] = CREB reporter modulators without forskolin, primary screen, cell-based, PC12, CRE-LacZ reporter, unstimulated (AID 1145); settings: no forskolin, luminescence, 4.5 h, higher = more signal, called active from +8 up or from −8 down
# [5] = CREB reporter modulators under forskolin, primary screen, cell-based, PC12, CRE-LacZ reporter, forskolin-stimulated (AID 1146); settings: luminescence, 4.5 h, higher = more signal, called active from +8 up or from −8 down;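 also: PC12 cells with 6xCRE LacZ reporter stimulated by forskolin 10 µM; beta-galactosidase reporter signal reflecting CREB driven transcription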
# [6] = molecular target: Streptavidin (Streptomyces avidinii) (UniProt P22629); assay: streptavidin binders on small-molecule microarray, primary screen, artefact control for SMM compound annotation, biophysical, 635/667 nm fluorescence (AID 1147); settings: streptavidin binding, higher = more signal;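 also: signal reflects streptavidin binding to arrayed compounds as a control protein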
# [7] = small-molecule binders of probe aInhba, primary screen, biochemical, small-molecule microarray, 635/667 nm fluorescence (AID 1148); settings: higher = more signal;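 also: score merges 667nm spot fluorescence with signal-to-noise for antibody binding to printed compounds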
# Torsin-1A (Homo sapiens) [8] = molecular target: Torsin-1A (Homo sapiens) (UniProt O14656); assay: torsin A binders from cell lysate, primary screen, small-molecule microarray, wild-type, 635/667 nm (AID 1149); settings: COS7 hTOR1A-WT lysate, 635 nm fluorescence, higher = more signal
# Torsin-1A (Homo sapiens) [9] = molecular target: Torsin-1A (Homo sapiens) (UniProt O14656); assay: small-molecule binders of mutant TOR1A in lysate, primary screen, cell lysate, small-molecule microarray, COS7 lysate, 635/667 nm fluorescence (AID 1150); settings: COS7 hTOR1A mutant lysate, 635 nm fluorescence, higher = more signal;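 also: score pools 667 nm emission and signal to noise measuring lysate protein binding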
# [10] = test system: Sonic hedgehog protein (Shh); assay: small-molecule binders of Shh protein, primary screen, biochemical, small-molecule microarray, 635/667 nm fluorescence (AID 1151); settings: small-molecule microarray binding, 635 nm fluorescence; higher = more signal;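 also: Shh protein binding to compounds spotted on small-molecule microarray slides; score combines spot fluorescence intensity with signal-to-noise across triplicate slides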
# [11] = E. coli DRC41 culture turbidity changes, primary screen, E. coli filamentation inducer project, strain DRC41, OD650, 48 h (AID 1152);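 also: E. coli MC1000 strain DRC41 lacking acrAB efflux pump and sulA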; settings: E. coli DRC41 (acrAB sulA), higher = more signal, called active from +8 up or from −8 down
# [12] = small-molecule binders of probe aLefty1, primary screen, biochemical, small-molecule microarray, 635/667 nm fluorescence (AID 1153); settings: higher = more signal;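 also: score merges spot fluorescence with signal-to-noise ratio from the scanned slide images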
# [13] = PSAC antagonists in infected red cells, primary screen, cell-based, P. falciparum Indochina, OD700, 1 h (AID 1154); settings: P. falciparum Indochina infected RBC osmotic lysis, higher = more signal, called active from +8 up or from −8 down
# [14] = PSAC antagonists in infected red cells, primary screen, cell-based, P. falciparum Indochina, OD700, 2 h (AID 1155);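 also: lysis reports solute entry through the parasite surface anion channel PSAC; channel blockers reduce lysis of infected cells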; settings: P. falciparum Indochina infected erythrocytes, osmotic lysis OD700; higher = more signal, called active from +8 up or from −8 down
# [15] = osmotic lysis modulators in infected erythrocytes, primary screen, PSAC antagonist project, cell-based, P. falciparum Indochina, OD700, 3 h (AID 1156); settings: higher = more signal, called active from +8 up or from −8 down
# [16] = PSAC antagonists in infected red cells, primary screen, cell-based, P. falciparum Indochina, OD700, 18 h (AID 1157); settings: P. falciparum Indochina infected erythrocytes, osmotic lysis OD700, 18 h; higher = more signal, called active from +8 up or from −8 down
# [17] = modulators of S6 phosphorylation in cells, primary screen, cell-based, A549, cytoblot, luminescence, serum-stimulated (AID 1158); settings: A549 phospho-S6 cytoblot, 5 h, higher = more signal;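 also: serum-stimulated A549 lung adenocarcinoma cells; signal is phosphorylated S6 detected by cytoblot immunostaining with HRP secondary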
# [18] = molecular target: NADPH oxidase 2 (Homo sapiens) (UniProt P04839); assay: NOX2-dependent H2O2 signal modulators, primary screen, NOX inhibitor project, cell-based, HEK293-NOX2, PMA-stimulated, Amplex Red fluorescence (AID 1159); settings: 45 min, higher = more signal, called active from +8 up or from −8 down; also: test concentration not given here
# [19] = molecular target: NADPH oxidase 4 (Homo sapiens) (UniProt Q9NPH5); assay: NOX4-dependent H2O2 signal modulators, primary screen, NOX inhibitor project, cell-based, HEK293-NOX4, tetracycline-induced, Amplex Red fluorescence (AID 1160); settings: 45 min, higher = more signal, called active from +8 up or from −8 down
# [20] = molecular target: NADPH oxidase 5 (Homo sapiens) (UniProt Q96PH1); assay: NOX5-dependent H2O2 signal modulators, primary screen, NOX inhibitor project, cell-based, HEK293-NOX5, Amplex Red fluorescence (AID 1161); settings: HEK293-NOX5, ionomycin, 45 min, higher = more signal
# Chain of NADPH oxidase 5 (Homo sapiens) (Q96PH1 whole entry, looked up): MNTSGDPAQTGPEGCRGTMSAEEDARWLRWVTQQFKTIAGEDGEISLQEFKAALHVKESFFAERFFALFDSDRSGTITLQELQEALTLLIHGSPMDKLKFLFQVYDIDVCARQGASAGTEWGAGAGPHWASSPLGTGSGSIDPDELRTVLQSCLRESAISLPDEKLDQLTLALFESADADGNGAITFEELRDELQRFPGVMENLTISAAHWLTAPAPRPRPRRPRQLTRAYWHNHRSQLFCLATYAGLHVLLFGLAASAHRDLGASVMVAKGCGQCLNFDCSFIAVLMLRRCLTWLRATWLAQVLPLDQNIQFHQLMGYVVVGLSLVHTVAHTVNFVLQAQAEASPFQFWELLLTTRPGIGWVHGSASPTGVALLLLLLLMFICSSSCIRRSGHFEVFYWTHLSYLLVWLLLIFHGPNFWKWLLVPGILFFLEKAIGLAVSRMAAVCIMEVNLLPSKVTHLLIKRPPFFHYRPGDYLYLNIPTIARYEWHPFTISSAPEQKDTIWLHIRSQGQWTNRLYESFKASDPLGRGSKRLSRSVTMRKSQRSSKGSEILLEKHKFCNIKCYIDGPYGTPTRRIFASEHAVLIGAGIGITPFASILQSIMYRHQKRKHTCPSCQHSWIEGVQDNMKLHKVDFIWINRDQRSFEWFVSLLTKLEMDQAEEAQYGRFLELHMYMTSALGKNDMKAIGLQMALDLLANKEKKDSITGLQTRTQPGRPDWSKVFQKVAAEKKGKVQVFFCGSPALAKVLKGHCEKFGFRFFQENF
# Chain of Streptavidin (Streptomyces avidinii) (P22629 whole entry, looked up): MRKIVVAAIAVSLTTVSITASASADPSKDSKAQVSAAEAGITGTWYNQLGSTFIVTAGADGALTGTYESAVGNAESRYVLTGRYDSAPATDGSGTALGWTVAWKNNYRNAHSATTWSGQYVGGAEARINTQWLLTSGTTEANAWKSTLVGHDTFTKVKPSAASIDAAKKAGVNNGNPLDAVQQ
# Chain of NADPH oxidase 2 (Homo sapiens) (P04839 whole entry, looked up): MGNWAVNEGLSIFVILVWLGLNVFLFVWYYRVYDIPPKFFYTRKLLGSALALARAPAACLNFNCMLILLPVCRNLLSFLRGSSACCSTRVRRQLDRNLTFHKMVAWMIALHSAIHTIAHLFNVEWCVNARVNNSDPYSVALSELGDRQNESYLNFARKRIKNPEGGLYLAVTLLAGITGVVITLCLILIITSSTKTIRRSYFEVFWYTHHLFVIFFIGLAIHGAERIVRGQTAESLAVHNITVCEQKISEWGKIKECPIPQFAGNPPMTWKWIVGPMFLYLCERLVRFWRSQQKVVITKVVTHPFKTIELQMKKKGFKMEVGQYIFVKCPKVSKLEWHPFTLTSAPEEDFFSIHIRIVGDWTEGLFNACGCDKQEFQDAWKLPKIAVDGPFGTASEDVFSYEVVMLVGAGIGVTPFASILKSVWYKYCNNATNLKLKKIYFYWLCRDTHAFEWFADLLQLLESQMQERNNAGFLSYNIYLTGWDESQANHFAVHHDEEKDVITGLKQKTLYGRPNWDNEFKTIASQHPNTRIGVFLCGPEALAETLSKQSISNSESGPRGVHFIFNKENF
# Chain of Torsin-1A (Homo sapiens) (O14656 whole entry, looked up): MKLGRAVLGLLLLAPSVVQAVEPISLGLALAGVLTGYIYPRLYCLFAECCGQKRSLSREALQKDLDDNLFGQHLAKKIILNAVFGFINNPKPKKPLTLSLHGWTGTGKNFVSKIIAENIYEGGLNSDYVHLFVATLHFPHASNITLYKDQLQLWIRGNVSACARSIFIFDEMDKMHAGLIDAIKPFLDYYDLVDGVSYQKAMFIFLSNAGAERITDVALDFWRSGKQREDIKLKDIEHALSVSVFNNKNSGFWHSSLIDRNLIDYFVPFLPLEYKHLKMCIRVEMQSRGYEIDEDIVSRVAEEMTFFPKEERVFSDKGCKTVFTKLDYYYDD
# Chain of NADPH oxidase 4 (Homo sapiens) (Q9NPH5 whole entry, looked up): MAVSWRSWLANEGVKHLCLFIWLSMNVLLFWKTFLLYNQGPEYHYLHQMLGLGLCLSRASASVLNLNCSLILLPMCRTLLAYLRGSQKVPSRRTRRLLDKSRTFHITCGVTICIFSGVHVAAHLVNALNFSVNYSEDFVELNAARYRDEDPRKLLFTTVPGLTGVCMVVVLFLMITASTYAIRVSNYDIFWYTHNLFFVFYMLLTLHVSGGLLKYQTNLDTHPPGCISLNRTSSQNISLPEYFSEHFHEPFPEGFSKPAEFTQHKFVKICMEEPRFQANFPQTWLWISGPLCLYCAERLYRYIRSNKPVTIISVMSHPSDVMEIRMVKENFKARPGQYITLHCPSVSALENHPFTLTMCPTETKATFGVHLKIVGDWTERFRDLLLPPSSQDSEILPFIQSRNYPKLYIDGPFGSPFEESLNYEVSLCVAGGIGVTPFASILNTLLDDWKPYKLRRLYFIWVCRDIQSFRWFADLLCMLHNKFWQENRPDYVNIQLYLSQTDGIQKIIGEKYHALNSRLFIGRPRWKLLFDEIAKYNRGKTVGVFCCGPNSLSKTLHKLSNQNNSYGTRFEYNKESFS
Compound,composite z-score [1],z-score [2],z-score [3],z-score [4],z-score [5],composite z-score [6],composite z-score [7],composite z-score (Torsin-1A (Homo sapiens) [8]),composite z-score (Torsin-1A (Homo sapiens) [9]),composite z-score [10],z-score [11],composite z-score [12],z-score [13],z-score [14],z-score [15],z-score [16],z-score [17],z-score [18],z-score [19],z-score [20]
CC(C)=CCCC(C)=CC(O)C1C=CC2C(=O)N(c3ccccc3)C(=O)C2N1Nc1ccc([N+](=O)[O-])cc1 (stereo not given),0.0504,-1.72 (inactive),-0.322 (inactive),0.323 (inactive),-0.0578 (inactive),2.06,0.077,0.383,1.12,0.821,-1.41 (inactive),-0.131,8.34 (active),2.3 (inactive),1.04 (inactive),1.44 (inactive),-0.563,-0.381 (inactive),-3.41 (inactive),-0.516
C=CC[C@]1(C(=O)N(C)C)N=C(c2ccc(OCCCO)cc2)O[C@H]1c1ccccc1,0.902,-4.69 (inactive),-0.87 (inactive),-0.38 (inactive),-1.19 (inactive),0.197,0.0471,0.62,1.27,0.757,1.17 (inactive),0.325,28.3 (active),17.7 (active),3.55 (inactive),1.46 (inactive),1.41,-2.39 (inactive),-0.252 (inactive),-4.75
C=CCNC(=O)[C@H]1[C@@H]2C(=O)O[C@@H](c3ccccc3)[C@@H](c3ccccc3)N2[C@@H](c2ccc(OCCO)cc2)[C@]12C(=O)N(C(=O)OCCOC)c1ccc(C#CC3=CCCCC3)cc12,-0.0184,-4.77 (inactive),1.09 (inactive),-0.0647 (inactive),-0.638 (inactive),0.716,0.18,0.689,0.868,1.32,1.1 (inactive),0.213,2.13 (inactive),1.76 (inactive),0.178 (inactive),0.948 (inactive),0.632,1.99 (inactive),0.421 (inactive),2.48
C=C(/C(=C/C[C@@H](OC(=O)c1ccncc1)c1cccc(OCCO)c1)c1cc(C(=O)OC)ccc1OC)C(C)C,-0.0958,-1.82 (inactive),-0.634 (inactive),26.8 (active),-1.07 (inactive),0.179,-0.0695,0.227,0.868,1.64,0.987 (inactive),0.649,15 (active),3.01 (inactive),2.43 (inactive),1.04 (inactive),0.421,2.05 (inactive),1.09 (inactive),-0.951
COc1ccc([Si](C)(C)[C@@H]2[C@@H](CCO)O[C@]3(C(=O)N(Cc4cccc(N5C(=O)COc6ccccc65)c4)c4ccccc43)[C@H]2C)cc1,-0.0772,-7.12 (inactive),-0.17 (inactive),6.98 (inactive),0.586 (inactive),0.428,0.0633,-0.277,-0.491,0.45,0.111 (inactive),0.139,3.9 (inactive),3.53 (inactive),0.797 (inactive),2.26 (inactive),0.373,0.416 (inactive),1.36 (inactive),1.49
CCOC(=O)C1=CC[C@@H](c2cccc(Br)c2)N(S(=O)(=O)c2ccc(C)cc2)[C@H]1c1ccc([N+](=O)[O-])cc1,0.559,-2.18 (inactive),-0.314 (inactive),-0.63 (inactive),0.115 (inactive),1.22,0.157,0.907,0.469,0.778,-1.22 (inactive),0.0509,1.27 (inactive),1.55 (inactive),-0.0988 (inactive),1.29 (inactive),-0.68,1.24 (inactive),0.77 (inactive),0.165
COCCCNC(=O)[C@@H]1c2ccccc2C(=O)N(Cc2cc(F)cc(C(F)(F)F)c2)[C@H]1c1ccc(CO)cc1,-0.575,-0.016 (inactive),-0.043 (inactive),0.944 (inactive),-0.224 (inactive),-0.716,-0.264,-2.22,-0.0932,-0.508,-0.0134 (inactive),-0.25,1.49 (inactive),0.35 (inactive),0.62 (inactive),0.0592 (inactive),-0.731,0.193 (inactive),0.401 (inactive),0.774
COCCOC(=O)N1C(=O)[C@@]2(c3cc(C#Cc4ccc(OC)cc4)ccc31)[C@H](c1ccc(OCCO)cc1)N1[C@H](c3ccccc3)[C@H](c3ccccc3)OC(=O)[C@H]1[C@@H]2C(N)=O,0.41,-2.73 (inactive),0.854 (inactive),-1.15 (inactive),-1.28 (inactive),0.879,0.187,0.428,0.835,1.96,0.629 (inactive),0.291,5.54 (inactive),2.19 (inactive),0.528 (inactive),0.924 (inactive),-0.141,1.49 (inactive),1.03 (inactive),1.85
